The values below come from PubChem BioAssay (NCATS).

Test [1] in a line: qHTS for Inhibitors of the Functional Ribonucleoprotein Complex (vRNP) of Lassa (LASV) Arenavirus: LASV Primary Screen - GLuc reporter signal (AID 1347082; calls by dose curve; tested in HEK293 reporter line; further: series mostly up to about 57 µM; nearly all actives have a fitted effect of over 60% in size). Background: In qHTS, concentration-response curves come from the screen itself.
Test [2] is described as follows: qHTS for Inhibitors of the Functional Ribonucleoprotein Complex (vRNP) of Lassa (LASV) Arenavirus: Viability assay - alamar blue signal for LASV Primary Screen (AID 1347083; calls by dose curve; tested in HEK293 reporter line; further: nearly all actives have a fitted effect of over 80% in size; further: potency means the concentration at half of the fitted maximal effect).
A short description of test [3]: qHTS for Inhibitors of the Functional Ribonucleoprotein Complex (vRNP) of Lymphocytic Choriomeningitis Arenaviruses (LCMV): Viability assay - alamar blue signal for LCMV Primary Screen (AID 1347085; calls by dose curve; tested in HEK293 reporter line; further: nearly all actives have a fitted effect of over 80% in size; further: potency means the concentration at half of the fitted maximal effect).
Test [4] has as its target Nucleoprotein (Lymphocytic choriomeningitis virus (strain Armstrong)) (UniProt P09992). The test is described as follows: qHTS for Inhibitors of the Functional Ribonucleoprotein Complex (vRNP) of Lymphocytic Choriomeningitis Arenaviruses (LCMV): LCMV Primary Screen - GLuc reporter signal (AID 1347086). Further: series mostly up to about 57 µM; nearly all actives have a fitted effect of over 70% in size.

Inconclusive results are not listed. Values without a mark were called inactive. Active and inactive are the calls of the source. Unless noted, the call rests on the fitted dose curve.

Nucleoprotein (Lymphocytic choriomeningitis virus (strain Armstrong)), sequence (P09992 whole entry, looked up): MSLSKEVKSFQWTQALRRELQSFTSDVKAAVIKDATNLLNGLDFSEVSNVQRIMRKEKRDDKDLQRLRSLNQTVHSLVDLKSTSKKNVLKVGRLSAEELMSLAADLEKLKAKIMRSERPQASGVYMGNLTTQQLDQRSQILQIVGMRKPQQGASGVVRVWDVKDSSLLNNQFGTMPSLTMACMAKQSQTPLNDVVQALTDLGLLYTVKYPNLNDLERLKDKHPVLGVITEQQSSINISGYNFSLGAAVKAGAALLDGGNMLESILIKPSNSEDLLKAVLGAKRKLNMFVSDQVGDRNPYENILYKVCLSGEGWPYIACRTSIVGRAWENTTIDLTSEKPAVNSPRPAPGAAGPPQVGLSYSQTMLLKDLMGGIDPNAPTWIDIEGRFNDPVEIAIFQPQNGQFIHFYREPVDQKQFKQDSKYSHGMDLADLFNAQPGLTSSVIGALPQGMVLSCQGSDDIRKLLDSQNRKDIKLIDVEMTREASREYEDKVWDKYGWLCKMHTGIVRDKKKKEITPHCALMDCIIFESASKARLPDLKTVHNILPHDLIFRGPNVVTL

Turning to `CCCCN1C[C@H](O)[C@@H](O)[C@H](O)[C@H]1CO`, the Potency entry in test [1], in test [2], in test [3] and in test [4] was “inactive” in each case.

On to `Cc1ccccc1N1C(=O)c2cc(S(N)(=O)=O)c(Cl)cc2NC1C` (stereo unspecified), for which the Potency entry in test [1], in test [2], in test [3] and in test [4] was “inactive” throughout.

With `CC(C)NC[C@@H](O)COc1ccc(CC(N)=O)cc1`, the Potency entry in test [1], in test [2], in test [3] and in test [4] was “inactive” throughout.

For `CCn1cc(C(=O)O)c(=O)c2cc(F)c(N3CCNCC3)cc21`, the Potency entry in test [1], in test [2], in test [3] and in test [4] was “inactive” in each case.

For `CN1CCN(C2=Nc3ccccc3Oc3ccc(Cl)cc32)CC1`, the Potency entry in test [1], in test [2], in test [3] and in test [4] was “inactive” throughout.

For the molecule `CCCN(CCC)CCc1cccc2c1CC(=O)N2`, the Potency entry in test [1], in test [2], in test [3] and in test [4] was “inactive” throughout.

Take `OCCN(CCO)c1nc(N2CCCCC2)c2nc(N(CCO)CCO)nc(N3CCCCC3)c2n1`: the Potency result in test [1], in test [2], in test [3] and in test [4] was “inactive” each time.

`CN1CCC(=C2c3ccccc3C=Cc3ccccc32)CC1`: the Potency entry in test [1], in test [2], in test [3] and in test [4] was “inactive” each time.

`C=C(CC)C(=O)c1ccc(OCC(=O)O)c(Cl)c1Cl`: the Potency entry in test [1], in test [2], in test [3] and in test [4] was “inactive” in each case.

With `Cn1c(=O)c2c(ncn2CC(O)CO)n(C)c1=O` (stereo unspecified), the Potency result in test [1], in test [2], in test [3] and in test [4] was “inactive” throughout.

`CCCN[C@H]1CCc2nc(N)sc2C1`: the Potency result in test [1], in test [2], in test [3] and in test [4] was “inactive” in each case.

`C[C@@H]1C[C@H]2[C@@H]3CCC4=CC(=O)C=C[C@]4(C)[C@@]3(F)[C@@H](O)C[C@]2(C)[C@@]1(O)C(=O)CO`: the Potency entry in test [1], in test [2], in test [3] and in test [4] was “inactive” in each case.

For `CCN(CC)CCOC(=O)C1(C2CCCCC2)CCCCC1`, the Potency result in test [1], in test [2], in test [3] and in test [4] was “inactive” throughout.

Take `CC(C)Oc1ccc2c(=O)c(-c3ccccc3)coc2c1`: the Potency result in test [1], in test [2], in test [3] and in test [4] was “inactive” each time.

Take `Cc1nc(-c2ccc(OCC(C)C)c(C#N)c2)sc1C(=O)O`: the Potency result in test [1], in test [2], in test [3] and in test [4] was “inactive” each time.

On to `Oc1ccc(C2CNCCc3c2cc(O)c(O)c3Cl)cc1` (stereo unspecified), for which the Potency entry in test [1], in test [2], in test [3] and in test [4] was “inactive” throughout.

For the molecule `Nc1[nH]c(=O)ncc1F`, the Potency entry in test [1], in test [2], in test [3] and in test [4] was “inactive” in each case.

On to `CCC(C)n1ncn(-c2ccc(N3CCN(c4ccc(OC[C@H]5CO[C@](Cn6cncn6)(c6ccc(Cl)cc6Cl)O5)cc4)CC3)cc2)c1=O` (stereo partly specified), for which the Potency result in test [1], in test [2], in test [3] and in test [4] was “inactive” throughout.

On to `COc1ccccc1OCC(O)CN1CCN(CC(=O)Nc2c(C)cccc2C)CC1` (stereo unspecified), for which the Potency result in test [1], in test [2], in test [3] and in test [4] was “inactive” in each case.

`CCCCc1ncc(/C=C(\Cc2cccs2)C(=O)O)n1Cc1ccc(C(=O)O)cc1`: the Potency result in test [1], in test [2], in test [3] and in test [4] was “inactive” throughout.

For the molecule `CCCN1C[C@H](CSC)C[C@@H]2c3cccc4[nH]cc(c34)C[C@H]21`, the Potency result in test [1], in test [2], in test [3] and in test [4] was “inactive” throughout.

As for `C[C@H]1O[C@H](O[C@H]2[C@H](O)[C@@H](O)[C@@H](O[C@H]3[C@H](O)[C@@H](O)[C@H](O)O[C@@H]3CO)O[C@@H]2CO)[C@H](O)[C@@H](O)[C@@H]1N[C@H]1C=C(CO)[C@@H](O)[C@H](O)[C@H]1O`, the Potency entry in test [1], in test [2], in test [3] and in test [4] was “inactive” throughout.

Consider `O=NN(CCCl)C(=O)NC1CCCCC1`, for which the Potency result in test [1], in test [2], in test [3] and in test [4] was “inactive” in each case.

For the molecule `CO[C@@H](C(=O)N1Cc2[nH]nc(NC(=O)c3ccc(N4CCN(C)CC4)cc3)c2C1)c1ccccc1`, the Potency entry in test [1] and in test [4] was “inactive” each time. Moreover, the Potency in test [2] is 4.85 µM (active); in test [3] it was 6.85 µM (active).

For the molecule `CCOC(=O)[C@H](CCc1ccccc1)N[C@@H](C)C(=O)N1Cc2ccccc2C[C@H]1C(=O)O`, the Potency result in test [1], in test [2], in test [3] and in test [4] was “inactive” in each case.

Consider `CC(=O)OCC(CCn1cnc2cnc(N)nc21)COC(C)=O`, for which the Potency entry in test [1], in test [2], in test [3] and in test [4] was “inactive” each time.

`CC[C@@]1(c2ccccc2)NC(=O)N(C)C1=O`: the Potency result in test [1], in test [2], in test [3] and in test [4] was “inactive” in each case.

Regarding `CCOC(=O)[C@H](CCc1ccccc1)N[C@@H](C)C(=O)N1[C@H](C(=O)O)C[C@@H]2CCC[C@@H]21`, the Potency result in test [1], in test [2], in test [3] and in test [4] was “inactive” throughout.

`Cn1cc[nH]c1=S`: the Potency result in test [1], in test [2], in test [3] and in test [4] was “inactive” throughout.

Consider `CCC1(c2ccccc2)C(=O)NCNC1=O`, for which the Potency entry in test [1], in test [2], in test [3] and in test [4] was “inactive” in each case.

With `CNC1(C)C2CCC(C2)C1(C)C` (stereo unspecified), the Potency result in test [1], in test [2], in test [3] and in test [4] was “inactive” throughout.

Turning to `Cc1ccc2c(n1)Oc1ccc(C(C)C(=O)OCC(=O)N(C)C)cc1C2` (stereo unspecified), the Potency result in test [1], in test [2], in test [3] and in test [4] was “inactive” throughout.

Turning to `Cc1ccccc1C(=O)Nc1ccc(C(=O)N2CCCC(O)c3cc(Cl)ccc32)c(C)c1` (stereo unspecified), the Potency entry in test [1], in test [2], in test [3] and in test [4] was “inactive” each time.

For the molecule `CO/N=C(\C(=O)N[C@@H]1C(=O)N2C(C(=O)O)=C(CSc3nc(=O)c(O)nn3C)CS[C@H]12)c1csc(N)n1`, the Potency entry in test [1], in test [2], in test [3] and in test [4] was “inactive” each time.
